Source: PubChem BioAssay (National Center for Advancing Translational Sciences (NCATS))
NS1 function inh: qHTS Assay for Inhibitors of Influenza NS1 Protein Function; actives 0.4% (n = 270,000); Potency, µM (series often up to 46.1 µM), for inactives: top-dose activity, positive = more growth; further: potency means the concentration at half of the fitted maximal effect; actives are rising curves; nearly all actives have a fitted effect of over 50% in size
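Recovery from NS1-induced slow growth read by OD600 in budding yeast switched to galactose assay medium (pH 6.0, -URA) at 1:100 dilution. Compound 23 nl per well; the matching strain lacking NS1 serves as control.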
Shiga toxin inh: A qHTS for Small Molecule Inhibitors of Shiga Toxin; Vero cells, Shiga toxin protein synthesis inhibition reporter; inhibition, % at 38.7 µM; AID 2315, 2010; actives 9.2% (n = 290,000); in the data active means inhibition mostly above about 28%, no sharp cut-off; inactive means mostly below about 43%; further: 0% is about no effect
SARS PLP yeast: qHTS of Yeast-based Assay for SARS-CoV PLP | S. cerevisiae expressing SARS-CoV PLpro, growth rescue | Potency, µM (highest dose often 32.9 µM), inactives show at the highest dose activity, positive = growth rescue, hits mostly activators | actives 0.19% (n = 330,000); further: potency means the concentration at half of the fitted maximal effect; 0% is about no effect; nearly all actives have a fitted effect of over 55% in size
Pf growth 48h: Primary qHTS for delayed death inhibitors of the malarial parasite plastid, 48 hour incubation | P. falciparum luciferase growth in erythrocytes, 48 h | Potency, µM (titrated, usually from 28.7 µM), for inactives: top-dose activity change, negative = inhibition, hits mostly inhibitors | actives 5.9% (n = 310,000) | AID 504832, 2011; active means well fitted inhibition curve with a large enough effect; inconclusive means small, poorly fitted or top-dose-only effect, or another doubt; inactive means no such curve, though single readings can be large or run the other way; further: potency means the concentration at half of the fitted maximal effect; on the % scale 0 is the no-effect control and ±100 the full control effect
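Growth was read as firefly luciferase luminescence after a 48 h, 37 C, 5% CO2 exposure of compounds to reporter-bearing P. falciparum cultures (0.1% parasitemia, 2% hematocrit final) in Albumax-supplemented RPMI 1640.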
Cycloheximide cs: Cycloheximide Counterscreen for Small Molecule Inhibitors of Shiga Toxin. cell reporter, cycloheximide protein synthesis inhibition counterscreen. max response, %. actives 12% (n = 300,000); in the data active means max response mostly above about 13%, no sharp cut-off; inactive means mostly below about 14%; further: read at 38.3 µM for the half of the compounds with a filed dose; 0% is about no effect
Pf growth 96h: Primary qHTS for delayed death inhibitors of the malarial parasite plastid, 96 hour incubation | P. falciparum luciferase reporter growth, 96 h | Potency, µM (doses to about 28.7 µM), for inactives: top-dose activity change, negative = inhibition, usual class: inhibitors | actives 6.9% (n = 320,000); active means well fitted inhibition curve with a large enough effect; inconclusive means small, poorly fitted or top-dose-only effect, or another doubt; inactive means no such curve, though single readings can be large or run the other way; further: potency means the concentration at half of the fitted maximal effect; on the % scale 0 is the no-effect control and ±100 the full control effect
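Readout is luminescence from an integrated firefly luciferase in P. falciparum. Red cells, 2% hematocrit and 0.05% parasitemia final, were cultured with compound through two parasite generations (96 hours) at 37 C, 5% CO2.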
Active calls of the source: *; ? = inconclusive; . = no result given; [ ] = remark or other dose. An excerpt weighted towards active compounds, which were near 21% of everything screened. Unless noted, the call rests on the fitted dose curve.

SMILES	NS1 function inh	Shiga toxin inh	SARS PLP yeast	Pf growth 48h	Cycloheximide cs	Pf growth 96h
O=C(NCC(c1ccco1)N1CCCC1)c1cccc(S(=O)(=O)Nc2ccc(Br)cc2)c1 (stereo not drawn)	7%	-8	-5%	?	1	?
CCCCc1nc2ccn(CC(=O)N(C)C)c(=O)c2n1Cc1ccc(-c2ccccc2-c2nn[nH]n2)cc1	.	10	.	.	2	.
COc1ccccc1/C=N/NC(=O)c1ccc(Br)cc1	.	19	-2%	4%	26*	-9%
CC1CCCCN1C(=O)CSc1nc(-c2ccccc2)cc(=O)[nH]1 (stereo not drawn)	-10%	-3	-2%	-5%	-3	9%
N#CCC(=O)Nc1ccc(C(=O)OCC(=O)c2ccc3c(c2)OCCO3)cc1	.	68*	-3%	89%	48*	50%
Clc1ccc(NCc2cccnc2)c(Cl)c1	-37%	12	-7%	.	5	?
O=C(Nc1ccc(C(=O)N2CCC(O)(c3ccc(Cl)c(C(F)(F)F)c3)CC2)cc1)c1ccc(Br)o1	.	.	8%	?	.	13µM*
C=CCn1c(SCC(=O)Nc2cc3oc4ccccc4c3cc2OC)nnc1-c1cnccn1	-106%	-4	-2%	9.3µM*	-2	-15%
COC(=O)c1[nH]c2cc(OC)c(OC)cc2c1/C=N/Nc1ccccc1	-2%	29	-9%	0%	12	?
COc1ccc(OCc2cc(C(=O)N3CCCC(CO)C3)no2)c2ccccc12 (stereo not drawn)	1%	84*	3%	-10%	44*	52%
CC(=O)C1CCCN(C(=O)c2ccc3nc(Cc4cccc(Cl)c4)oc3c2)C1 (stereo not drawn)	-7%	17	0%	?	13*	-16%
CC(=O)c1cccc(NC(=O)/C(=C\c2cccnc2)NC(=O)c2ccco2)c1	.	11	-1%	-11%[5.75 µM]	-4	0%
O=C(CN1CCN(Cc2ccccc2Cl)CC1)N/N=C/c1ccccn1	-2%	-5	-1%	-18%	7	?
CCOC(=O)c1cc2c(=O)n3ccccc3nc2n(Cc2ccco2)c1=NC(=O)c1cccc(OC)c1	.	47	0%	?	9	?
COc1cc(/C=C(\C#N)C(=O)Nc2ccccc2F)ccc1OCCN1CCOCC1	6%	14	-2%	64%	25*	-10%
COc1ccc(NC(=O)CCNS(=O)(=O)c2ccc3c(c2)CC(C)N3C(=O)C2CC2)cc1 (stereo not drawn)	-1%	10	-6%	?	15	?
COC(=O)[C@@]12CCCCN1[C@H](c1ccc(-c3ccc4c(c3)OCO4)c(OC)c1)[C@@H]1C(=O)N(C)C(=O)[C@@H]12	.	.	2%	5.2µM*	.	13µM*
O=c1[nH]c2cc3c(cc2cc1C(c1nnnn1Cc1ccccc1)N1CCCCCC1)OCCO3 (stereo not drawn)	4%	-14	9%	.	-4	?
CC(=O)Nc1cccc(OC(=O)c2ccoc2C)c1	?	13	0%	-3%	9.7*	5%
CCN(Cc1nc(-c2ccccc2)no1)C(=O)c1ccoc1C	-3%	4	1%	-18%	-3	99%
CC(C)=CCN1CCN(Cc2cnc(C)s2)CC1CCO (stereo not drawn)	-7%	70*	-2%	20%	43*	?
CC(=O)CC1(OC(C)=O)C(=O)N(C)c2ccccc21 (stereo not drawn)	2%	1	-4%	-27%	-2	0%
COc1ccc(/C=N/NC(=O)c2cccnc2)cc1COc1ccc([N+](=O)[O-])c(C)c1	8%	-10	-3%	-11%	-2	-15%
C/C(CCc1ccc2c(c1)OCO2)=N\N=C1\NC(=O)CC(C(=O)Nc2ccc(Cl)cc2)S1 (stereo not drawn)	17%	-18	-7%	40%	-4	71%
CN(C)C(=O)COc1ncnc2sc(-c3ccccc3)cc12	-3%	72*	-4%	69%	28*	78%
SMILES	NS1 function inh	Shiga toxin inh	SARS PLP yeast	Pf growth 48h	Cycloheximide cs	Pf growth 96h
CC(C)n1nccc1N(Cc1ccc(Br)cc1)S(=O)(=O)c1ccccc1	-70%	11	-12%	13µM*	-5	5.2µM*
CCN(CC(=O)Nc1ccc(Br)cc1)CC(=O)Nc1cc(C)on1	.	.	2%	0%	.	7%
O=C(NC1CCCCCCC1)c1c(O)c2ccccc2[nH]c1=O	-4%	47*	-2%	?	16*	?
COc1cccc(/C=C2\Oc3ccc(O)cc3C2=O)c1O	-31%	-6	0%	5.2µM*	-5	-10%
COc1ccc(/C=C/C(=O)c2c(OC)cc(O)cc2OC)cc1	.	65*	.	.	36*	.
CC1Cc2ccccc2N1C(=O)CCS(=O)(=O)c1cccs1 (stereo not drawn)	-49%	60*	0%	0%	33*	?
C[C@H](NC(=O)c1cccc([N+](=O)[O-])c1)C(=O)OCC(=O)c1ccccc1Br	.	.	-4%	.	.	.
Nc1c2c(nc3ccccc13)CCCC2O (stereo not drawn)	1%	.	.	-5%	.	11µM*
O=C(O)CCCn1cc(NC(=O)c2sc3ccccc3c2Cl)cn1	0%	-7	-1%	-1%	-7	12%
Cc1nc(NN)c2c3c(sc2n1)COC(C)(C)C3	0%	-11	1%	?	-5	?
Cc1nn(Cc2ccc(C(=O)Nc3ccc(C(=O)OC(C)C)cc3)o2)c(C)c1Cl	0%	-2	-5%	15µM*	8	20%
O=C(NNC1=Nc2cccc3cccc1c23)c1ccc(Br)cc1	-31%	29	1%	12µM*	8	-27%
CC/C(=N\NC(=O)c1cccnc1)c1ccc2c(c1)OCCO2	.	14	1%	-11%	7	0.93µM*
CCN1CCN(C(c2cccs2)C(C)NC(=S)NC2CCCCC2)CC1 (stereo not drawn)	5%	-3	0%	-7%	-2	-12%
O=C(Nc1ccc(S(=O)(=O)N2CCCCC2)cc1)C1CC(=O)N(Cc2ccccc2)C1 (stereo not drawn)	.	.	2%	13µM*	.	?
N#Cc1cn(-c2ccccc2)nc1-c1ccc2c(c1)OCCO2	0%	64*	3%	142%	24*	-2%
COc1ccccc1N1CCN(C(=O)/C=C/c2ccccc2)CC1	-15%	19	-12%	?	15	108%
CC(C)(C)c1ccc(S(=O)(=O)N2CCC(c3nc4ccc(Cl)cc4[nH]3)CC2)cc1	-2%	8	-13%	12µM*	7	-4%
CC(CCc1ccccc1)NC(=O)c1cncc(Br)c1 (stereo not drawn)	-4%	-12	-2%	.	4	39%
O=C(/C=C/c1ccccc1Cl)OCC(=O)c1ccc[nH]1	.	.	1%	165%	.	103%
Cc1noc(C)c1COC(=O)Cc1ccc(Br)cc1	.	26	6%	-12%	11	0%
COC(=O)[C@@]12CCCCN1[C@H](c1ccc(-c3ccc(F)cc3)c(OC)c1)[C@@H]1C(=O)N(C)C(=O)[C@@H]12	.	.	0%	13µM*	.	12µM*
